Screening results: PubChem, National Center for Advancing Translational Sciences (NCATS)
The list is not random: actives were taken first. Their share in the collection is about 9.2%.
SMN2 splice enh: qHTS Assay for Enhancers of SMN2 Splice Variant Expression | HEK293 SMN2-luciferase splicing reporter, luminescence, 30-36 h | Potency, µM (doses to about 46.1 µM), for inactives: at the top dose activity change, positive = activation, most hits filed as activators | 210,000 compounds, 2.8% hits | AID 1458, 2008; further: % of control where 0% means no effect; nearly all actives have a fitted effect of over 55% in size
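HEK293 cells carry an SMN2 […]–luciferase reporter in which exon 7 inclusion puts luciferase in frame. Cells were plated 10-12 h before compound addition, then incubated 30-36 h at 37C. ONE-Glo luminescence was read; sodium butyrate at 4.5 mM final served as control.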
ELG1 DNA repair: qHTS screen for small molecules that inhibit ELG1-dependent DNA repair in human embryonic kidney (HEK293T) cells expressing luciferase-tagged ELG1; HEK293T ELG1-luciferase reporter, luminescence, 16 h; DNA damage induced by 5-fluorouridine; Potency, µM (series often up to 46.1 µM), for the others: top-dose activity change, negative = inhibition, hits mostly inhibitors; 330,000 compounds, 2.3% hits; AID 504467, 2011; further: on the % scale 0 is the no-effect control and ±100 the full control effect; nearly all actives have a fitted effect of over 55% in size
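Quantitative HTS, concentration-response format. 2,000 cells/well co-treated with 5-fluorouridine and compound, 16 hr in 5% CO2 at 37 °C; ONE-Glo luminescence read after 30 min.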
NPC1 promoter act: qHTS Assay for NPC1 Promoter Activators | Huh7 NPC1 promoter luciferase reporter, 24 h | Potency, µM (doses to about 9.22 µM), inactives show at the highest dose activation, usual class: activators | 320,000 compounds, 2.4% hits; further: % of control where 0% means no effect; nearly all actives have a fitted effect of over 60% in size
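Stable NPC1-promoter luciferase Huh7 line; cpd (DMSO) 24 h, 37 °C, 5% CO2; Amplite luciferase reagent 10 min RT; luminescence readout. qHTS format.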
Rab9 promoter act: qHTS Assay for Rab9 Promoter Activators | AID 485297, 2010 | Potency, µM (doses to about 9.22 µM), inactives show top-dose activation, negative = inhibition, most hits filed as activators | Huh7 Rab9 promoter-luciferase reporter, luminescence, 24 h | 320,000 compounds, 2.8% hits; further: % of control where 0% means no effect; nearly all actives have a fitted effect of over 60% in size
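Luminescence from Amplite-detected luciferase (10 minutes, ambient) reports Rab9 promoter activation. Before that, stable Rab9-luciferase Huh7 cells (1500/well, reduced-serum OP-MEM I plus 10% FBS) were exposed to compound for 24 hours at 37C.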
FLuc modulator: qHTS profiling assay for firefly luciferase inhibitor/activator using purifed enzyme and Km concentrations of substrates (counterscreen for miR-21 project) | 360,000 compounds, 6.9% hits | Luciferin 4-monooxygenase (Photinus pyralis), P08659 | Potency, µM (doses to about 57.5 µM), inactives show at the top dose activity change, negative = inhibition, actives largely listed as inhibitors | purified FLuc, Km substrates, luminescence inhibition;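 further: plate controls were vehicle for no effect and reference inhibitor for full effect; nearly all actives have a fitted effect of over 55% in size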
Target sequence (P08659 whole entry, looked up): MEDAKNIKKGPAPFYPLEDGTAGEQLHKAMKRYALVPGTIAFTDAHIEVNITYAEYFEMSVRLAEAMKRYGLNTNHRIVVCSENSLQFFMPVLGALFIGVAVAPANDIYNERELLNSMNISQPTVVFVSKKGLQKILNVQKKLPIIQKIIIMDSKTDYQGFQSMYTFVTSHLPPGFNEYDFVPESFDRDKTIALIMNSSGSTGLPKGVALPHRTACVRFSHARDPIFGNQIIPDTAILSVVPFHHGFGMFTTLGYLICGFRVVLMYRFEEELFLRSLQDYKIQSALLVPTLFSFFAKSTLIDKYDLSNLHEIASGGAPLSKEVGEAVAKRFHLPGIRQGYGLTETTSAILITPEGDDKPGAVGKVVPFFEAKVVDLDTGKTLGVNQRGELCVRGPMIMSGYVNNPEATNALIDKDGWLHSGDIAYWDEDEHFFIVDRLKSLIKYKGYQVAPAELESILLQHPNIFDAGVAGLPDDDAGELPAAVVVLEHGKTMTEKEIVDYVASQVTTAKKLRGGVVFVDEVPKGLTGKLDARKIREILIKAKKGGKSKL
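Biochemical qHTS of compounds, final roughly 60 µM downward over six points, against 10 nM purified firefly luciferase using Km concentrations of substrates (10 uM D-luciferin, 10 uM ATP) in Tris acetate pH 7.5 buffer; luminescence output.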
ELG1 genotox: qHTS screen for small molecules that induce genotoxicity in human embryonic kidney (HEK293T) cells expressing luciferase-tagged ELG1 | HEK293T ELG1-luciferase reporter, luminescence, 16 h | AID 504466, 2011 | 330,000 compounds, 1.3% hits | Potency, µM (top dose mostly 46 µM), for inactives: at the top dose activity change, positive = activation, hits mostly activators; further: % of control where 0% means no effect; nearly all actives have a fitted effect of over 60% in size
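Quantitative HTS format in 1536-well plates. HEK293T ELG1-luciferase reporter cells receive test compound and are incubated 16 hr at 37 °C, 5% CO2; ONE-Glo added, 30 min room temperature, then luminescence read.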
Active calls of the source: *; u = inconclusive; x = not tested or not shown; [ ] = another dose, or the depositor's remark. The call rests on the fitted dose curve; in most records, active means well fitted curve in the direction sought with a large enough effect; inconclusive means small, poorly fitted or top-dose-only effect, or another doubt; inactive means no such curve, though single readings can be large; an effect the other way counts as inactive or inconclusive. Potency means the concentration at half of the fitted maximal effect.

SMILES	SMN2 splice enh	ELG1 DNA repair	NPC1 promoter act	Rab9 promoter act	FLuc modulator	ELG1 genotox
CCOc1cccc2cc(C(=O)N3CCOCC3)c(=O)oc12	x	10.9%	-4.0%	-2.0%	5.5%	2.7%
CC(=O)Nc1ccc2c(c1)C(=O)c1ccccc1C2=O	12.6µM*	u	1.58µM*	0.708µM*	4.78µM*	u
COc1ccc(-c2cc(=O)c3c(OC)c(OC)c(OC)c(OC)c3o2)cc1OC	6.7%	u	-2.0%	-5.2%	4.9%	1.4%
Cn1c(SCc2ccccc2Cl)nc2ccccc21	110.9%	u	2.51µM*	u	6.01µM*	5.8µM*
CCOc1ccc(S(=O)(=O)NCCC(=O)NCCOc2ccccc2)cc1	x	-2.8%	-2.0%	-3.1%	1.1%	17.8%
COc1cc(OC)cc(C(=O)/C=C2\Sc3ccccc3N2C)c1	x	u	u	u	7.57µM*	u
CCN(CC)C(=O)CSc1nnc(SCc2ccc(Cl)cc2)s1	10.0%	u	1.0%	-6.5%	19µM*	-7.0%
Cc1nn(Cc2noc(C(=O)NCc3cccc(F)c3)n2)c(C)c1Br	-7.7%	x	x	x	-3.7%	x
CN=C1S/C(=C\c2ccc(O)c(Br)c2)C(=O)N1C	x	u	-12.2%	-5.0%[1.84 µM]	15.1µM*	16.9%
CC(=O)c1ccc(NC(=O)CSc2nnc(NC(=O)NC3CCCCC3)s2)cc1	x	x	x	x	0.477µM*	x
COc1ccc(C2(c3ccc(OC)cc3)NC(=O)N(CC(=O)NC3CCS(=O)(=O)C3)C2=O)cc1 (centres undefined)	x	16.5%	x	x	x	-1.6%
Cc1cccc(-n2ncc3c(NCCCO)ncnc32)c1	11.2µM*	u	2.51µM*	1.12µM*	6.75µM*	3.66µM*
Cc1cccc(OCC(=O)N2CCc3ccccc3C2)c1	x	u	25.8%	16.1%	u	10.3%
COc1ccc(OCC(=O)N/N=C(\C)c2ccc(OC)cc2)cc1	-8.3%	-0.7%	-1.5%	0.9%	23.9µM*	1.1%
O=C1CCC=C1C(O)c1ccccc1 (centres undefined)	-5.9%	x	x	x	x	x
CCN(CC)S(=O)(=O)c1cccc(C(=O)Nc2nc3cc4c(cc3s2)OCCO4)c1	-77.3%	11.6µM*	-2.6%	-6.4%	9.53µM*	-18.3%
NC(=O)C1(N2CCCCC2)CCN(C(=O)Nc2ccc(F)cc2F)CC1	-2.9%	x	x	x	-2.1%	x
NC(=O)c1cnn(-c2cccc(Cl)c2)c1N	x	14.1%	-5.3%	-1.3%	5.5%	1.5%
CC1CCOC(c2coc3ccccc3c2=O)O1 (centres undefined)	10µM*	u	u	u	13.5µM*	u
CCCN1CCN(c2cc3c(cc2F)c(=O)c(S(=O)(=O)c2ccc(CC)cc2)cn3CC)CC1	x	x	x	x	-0.8%	x
NC(=O)c1c(NC(=O)c2ccccc2)sc2c1CCc1ccccc1-2	u	u	4.47µM*	3.55µM*	2.13µM*	6.51µM*
Clc1ccc(/C=C/c2ncc3ccccn23)cc1	x	u	1.58µM*	1µM*	6.75µM*	u
CCOc1ccc2nc(NC(=O)CS(=O)(=O)c3ccccc3)sc2c1	6.3%	-29.6%	-1.3%	1.0%	12µM*	20.8%
Cc1c(C#N)sc(C(N)=O)c1C	3.6%	-3.6%	0.4%	-2.9%	-1.8%	-8.3%
CCOc1ccc(NC(=O)c2ccccc2OC)cc1	u	u	u	u	12µM*	u
SMILES	SMN2 splice enh	ELG1 DNA repair	NPC1 promoter act	Rab9 promoter act	FLuc modulator	ELG1 genotox
COc1cccc(/C=N/NC(=O)CNC(=O)c2ccco2)c1O	x	8.2µM*	7.1%	-1.3%	u	0.1%
CN=C1S/C(=C\c2ccc(OCC(=O)OC)c(OC)c2)C(=O)N1C	x	1.1%	14.8%	-5.9%	16.9µM*	2.0%
CCOC(=O)c1cc(-c2ccc(F)cc2)nc2c1c(=O)[nH]c(=O)n2Cc1ccccc1	x	29.0%	-4.0%	0.1%	0.3%	u
O=C(CN1CCc2ccccc2C1)Nc1ccc(F)cc1	x	2.2%	-6.0%	-2.9%	2.6%	-0.5%
CCCn1c(-c2ccc(F)cc2)nc2c(NCCCN(CC)CC)nc(C)nc21	-4.7%	x	x	x	x	x
Clc1ccc(-c2csc(Nc3cccnc3)n2)cc1	x	18.5%	u	27.4%	-19.6%	5.9%
COc1ccccc1OCCSc1nc2ccccc2n1CC(N)=O	x	u	-2.6%	4.6%	15.1µM*	3.2%
O=C(COc1ccc(Br)cc1)Nc1ccc(C(=O)OC2CCCCC2)cc1	-3.1%	x	x	x	-2.1%	x
O=c1c2ccccc2oc2cc(-c3ccc(CN4CCOCC4)cc3)ccc12	x	u	2.24µM*	u	6.75µM*	-10.0%
CCOC(CCn1c(SCC(=O)Nc2cc(C)on2)nc2ccccc2c1=O)OCC	11.2%	20.6µM*	-2.2%	-6.0%	-1.6%	-3.7%
COc1ccccc1OCC(=O)N/N=C1\CCCCc2ccccc21	x	u	1.1%	-2.0%	-16.9%	-7.4%
CCOC(=O)CSc1nc(-c2ccc(OC)cc2)ns1	29.3%	u	-1.5%	0.6%	23.9µM*	-0.5%
Cc1cc(Cl)ccc1NC(=O)CSc1nc2c(c(=O)[nH]1)CCC2	x	x	x	x	1.4%	x
O=C(NCc1nnc(SCC(=O)N2CCCCCC2)o1)c1ccccc1F	x	1.9%	-2.4%	-4.0%	1.8%	3.6%
Cc1ccc2c(CN3CCC(C)CC3)cc(=O)oc2c1C	x	u	u	u	16.9µM*	u
COc1ccc2c(CNCCc3ccccc3OC)c(C(=O)O)n(Cc3ccc(F)cc3Cl)c2c1	x	x	x	x	-11.1%	x
O=C(NCCCn1ccnc1)/C(=C/c1ccc(Cl)cc1)NC(=O)c1ccccc1	x	0.7%	-2.7%	1.0%	0.8%	-3.7%
O=C(NCc1ccco1)c1c2c(nc3ccccc13)CCC2	-12.2%	-5.2%	-3.8%	-5.2%	-17.7%	0.6%
O=C(CNC(=O)c1ccccc1)N/N=C/c1ccc([N+](=O)[O-])s1	-40.6%	6.51µM*	-1.8%	-14.6%	-5.6%	-17.3%
O=C(COc1ccccc1)Nc1ncccn1	-8.7%	u	-4.5%	8.0%	-21.4%	u
COC(=O)Cc1ccc(NC(=S)NNC(=O)c2ccccc2Br)cc1	-9.7%	5.3%	-2.5%	-1.4%	-0.7%	0.3%
COc1ccc(/C=C/C(=O)Nc2nonc2NC(C)=O)cc1	2.8%	u	10.6%	23.5%	23.9µM*	6.8%
